Reference: PubChem BioAssay (NCATS)
Inconclusive results are not listed. Calls of active or inactive are those of the source. Unless noted, calls follow the shape of the dose curve; as a rule, active = well fitted curve in the direction sought with a large enough effect; inconclusive = small, poorly fitted or top-dose-only effect, or another doubt; inactive = no such curve, though single readings can be large; an effect the other way counts as inactive or inconclusive.

Columns and labels:
[1] = biological target: Ubiquitin carboxyl-terminal hydrolase 1 (Homo sapiens) (UniProt O94782); test: Inhibitors of USP1/UAF1: Pilot qHTS (AID 504865);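 also: rhodamine fluorescence freed from ubiquitin-rhodamine substrate followed over time; top concentration of the series differs between compounds; % is scaled to controls: 0 for no effect and ±100 for the full control effect; nearly all actives have a fitted effect of over 35% in size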
Ubiquitin carboxyl-terminal hydrolase 1 (Homo sapiens), sequence (O94782 whole entry, looked up): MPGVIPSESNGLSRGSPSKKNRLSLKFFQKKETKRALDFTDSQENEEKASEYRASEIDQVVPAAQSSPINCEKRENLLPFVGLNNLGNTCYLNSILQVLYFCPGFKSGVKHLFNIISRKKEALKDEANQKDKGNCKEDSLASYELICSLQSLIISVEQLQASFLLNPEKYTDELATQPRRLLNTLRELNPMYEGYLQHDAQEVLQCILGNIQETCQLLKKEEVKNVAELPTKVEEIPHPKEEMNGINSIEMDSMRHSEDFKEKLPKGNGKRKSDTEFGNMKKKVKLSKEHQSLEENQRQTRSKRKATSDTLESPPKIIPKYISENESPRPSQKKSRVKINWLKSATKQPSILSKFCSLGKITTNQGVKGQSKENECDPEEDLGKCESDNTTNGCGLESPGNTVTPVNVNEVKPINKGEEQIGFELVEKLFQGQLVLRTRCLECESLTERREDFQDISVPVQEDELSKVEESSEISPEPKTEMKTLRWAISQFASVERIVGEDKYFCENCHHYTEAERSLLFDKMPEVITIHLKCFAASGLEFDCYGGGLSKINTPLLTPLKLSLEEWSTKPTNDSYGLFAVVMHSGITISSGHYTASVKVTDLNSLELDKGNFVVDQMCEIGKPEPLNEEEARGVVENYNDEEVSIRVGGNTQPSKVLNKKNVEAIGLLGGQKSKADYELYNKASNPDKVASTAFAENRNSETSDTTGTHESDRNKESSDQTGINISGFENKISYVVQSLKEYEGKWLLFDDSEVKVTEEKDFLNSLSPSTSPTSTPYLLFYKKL
Procedure, shortened: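 USP1/UAF1 complex (1nM) preincubated with compound 15 min at room temperature, then Ub-Rho substrate (150nM final) added. Fluorescence read kinetically at 480/540 nm, 6 reads every 60 seconds. Buffer: 50mM HEPES pH 7.8, 0.5mM EDTA, 0.1 mg/ml BSA, 1mM TCEP, 0.01% Tween-20.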

[2] = biological target: Luciferin 4-monooxygenase (Photinus pyralis) (UniProt P08659); test: Biochemical firefly luciferase enzyme assay for NPC (AID 624030);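 also: purified P. pyralis luciferase at 10 nM with luciferin and ATP substrate; 0% = DMSO and -100% = full luciferase inhibition by PTC124 control; nearly all actives have a fitted effect of over 70% in size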
Luciferin 4-monooxygenase (Photinus pyralis), sequence (P08659 whole entry, looked up): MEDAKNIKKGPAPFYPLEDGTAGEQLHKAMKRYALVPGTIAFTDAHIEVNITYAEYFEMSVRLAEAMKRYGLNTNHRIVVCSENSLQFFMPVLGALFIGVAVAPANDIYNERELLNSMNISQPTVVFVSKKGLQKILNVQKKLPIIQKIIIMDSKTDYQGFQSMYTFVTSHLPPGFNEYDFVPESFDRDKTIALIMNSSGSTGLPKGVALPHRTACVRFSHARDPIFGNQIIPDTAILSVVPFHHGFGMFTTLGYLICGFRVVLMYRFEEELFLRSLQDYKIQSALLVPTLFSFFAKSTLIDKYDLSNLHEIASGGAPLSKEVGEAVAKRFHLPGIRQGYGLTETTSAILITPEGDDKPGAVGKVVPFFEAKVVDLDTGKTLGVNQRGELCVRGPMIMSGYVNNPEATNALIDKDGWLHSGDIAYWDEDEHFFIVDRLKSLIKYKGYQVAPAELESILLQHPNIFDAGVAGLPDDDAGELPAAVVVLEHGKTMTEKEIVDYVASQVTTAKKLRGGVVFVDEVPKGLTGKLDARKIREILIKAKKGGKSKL
Procedure, shortened: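 Purified P. pyralis luciferase at 10 nM in 50 mM Tris Acetate (final), luminescence read within 5 minutes of enzyme addition to compounds. Activity normalised to PTC124 versus DMSO; concentration-response curves classed by r2, magnitude and activity.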

[3] = S16 Schwann cell viability assay (CellTiter-Glo assay) (AID 624031);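 also: native untransfected S16 rat Schwann cells; cellular ATP luminescence as a viability measure; plate controls were DMSO-treated cells for no effect and cell-free wells for full effect; nearly all actives have a fitted effect of over 70% in size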
Procedure, shortened: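 Parental S16 cells, 24 h compound, 37 °C. ATP-luminescence viability; DMSO = 0% activity, empty wells as reference; curves classified by fit quality and efficacy.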

[4] = S16 Schwann cell PMP22 intronic element firefly luciferase assay (AID 624032);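 also: plate controls were DMSO for no effect and PTC124 positive control mean for full effect; nearly all actives have a fitted effect of over 30% in size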
Procedure, shortened: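 Rat S16 Schwann cells stably carrying firefly luciferase driven by a PMP22 intronic element, in 10% FBS, treated 24 h at 37 C. ONE-Glo luminescence normalized to PTC124 control and DMSO (0%); curves classed by r2, magnitude and activity.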

[5] = S16 Schwann cell PMP22 intronic element beta-lactamase assay (AID 624044; calls by dose curve;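 also: 0% = DMSO and -100% = potassium clavulanate positive control; nearly all actives have a fitted effect of over 15% in size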)
Procedure, shortened: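 Beta-lactamase reporter under a PMP22 intronic regulatory element in stable S16 rat Schwann cells; 24 h compound exposure. 460 nm blue signal normalized between DMSO (0%) and potassium clavulanate, with 535 nm FRET tracking viability; curves classed by r2 and response.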

[6] = qHTS profiling for inhibitors of Plasmodium falciparum proliferation (AID 504749);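 also: 0% = DMSO vehicle and full inhibition = artemisinin control; nearly all actives have a fitted effect of over 60% in size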; conditions: P. falciparum in erythrocytes, SYBR Green DNA, 72 h, at 28.7 µM (top of the series)
Procedure, shortened: (§1)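 SYBR Green fluorescence (ex 485 nm, em 535 nm) reports parasite DNA after 72 h compound exposure of infected red cells at 0.3% parasitemia, 2.5% hematocrit; signal normalized to 0.29 uM artemisinin and vehicle wells.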

3D7 = test: as above; conditions: P. falciparum in erythrocytes, SYBR Green DNA, 72 h; series mostly up to 28.7 µM
Procedure, shortened: as §1

7G8 = test: as above; conditions: P. falciparum in erythrocytes, SYBR Green DNA, 72 h; series mostly up to 28.7 µM
Procedure, shortened: as §1

AA1029 = test: as above; conditions: P. falciparum in erythrocytes, SYBR Green DNA, 72 h; series mostly up to 28.7 µM
Procedure, shortened: as §1

AS120 = test: as above; conditions: P. falciparum in erythrocytes, SYBR Green DNA, 72 h; series mostly up to 28.7 µM
Procedure, shortened: as §1

ATS189 = test: as above; conditions: P. falciparum in erythrocytes, SYBR Green DNA, 72 h; series mostly up to 28.7 µM
Procedure, shortened: as §1

ATS95 = test: as above; conditions: P. falciparum in erythrocytes, SYBR Green DNA, 72 h; series mostly up to 28.7 µM
Procedure, shortened: as §1

C2A = test: as above; conditions: P. falciparum in erythrocytes, SYBR Green DNA, 72 h; series mostly up to 28.7 µM
Procedure, shortened: as §1

CP185 = test: as above; conditions: P. falciparum in erythrocytes, SYBR Green DNA, 72 h; series mostly up to 28.7 µM
Procedure, shortened: as §1

CP191 = test: as above; conditions: P. falciparum in erythrocytes, SYBR Green DNA, 72 h; series mostly up to 28.7 µM
Procedure, shortened: as §1

CP192 = test: as above; conditions: P. falciparum in erythrocytes, SYBR Green DNA, 72 h; series mostly up to 28.7 µM
Procedure, shortened: as §1

CP194 = test: as above; conditions: P. falciparum in erythrocytes, SYBR Green DNA, 72 h; series mostly up to 28.7 µM
Procedure, shortened: as §1

CP201 = test: as above; conditions: P. falciparum in erythrocytes, SYBR Green DNA, 72 h; series mostly up to 28.7 µM
Procedure, shortened: as §1

CP203 = test: as above; conditions: P. falciparum in erythrocytes, SYBR Green DNA, 72 h; series mostly up to 28.7 µM
Procedure, shortened: as §1

CP211 = test: as above; conditions: P. falciparum in erythrocytes, SYBR Green DNA, 72 h; series mostly up to 28.7 µM
Procedure, shortened: as §1

CP215 = test: as above; conditions: P. falciparum in erythrocytes, SYBR Green DNA, 72 h; series mostly up to 28.7 µM
Procedure, shortened: as §1

CP217 = test: as above; conditions: P. falciparum in erythrocytes, SYBR Green DNA, 72 h; series mostly up to 28.7 µM
Procedure, shortened: as §1

CP237 = test: as above; conditions: P. falciparum in erythrocytes, SYBR Green DNA, 72 h; series mostly up to 28.7 µM
Procedure, shortened: as §1

CP238 = test: as above; conditions: P. falciparum in erythrocytes, SYBR Green DNA, 72 h; series mostly up to 28.7 µM
Procedure, shortened: as §1

CP247 = test: as above; conditions: P. falciparum in erythrocytes, SYBR Green DNA, 72 h; series mostly up to 28.7 µM
Procedure, shortened: as §1

CP250 = test: as above; conditions: P. falciparum in erythrocytes, SYBR Green DNA, 72 h; series mostly up to 28.7 µM
Procedure, shortened: as §1

CP252 = test: as above; conditions: P. falciparum in erythrocytes, SYBR Green DNA, 72 h; series mostly up to 28.7 µM
Procedure, shortened: as §1

CP256 = test: as above; conditions: P. falciparum in erythrocytes, SYBR Green DNA, 72 h; series mostly up to 28.7 µM
Procedure, shortened: as §1

CP260 = test: as above; conditions: P. falciparum in erythrocytes, SYBR Green DNA, 72 h; series mostly up to 28.7 µM
Procedure, shortened: as §1

CP262 = test: as above; conditions: P. falciparum in erythrocytes, SYBR Green DNA, 72 h; series mostly up to 28.7 µM
Procedure, shortened: as §1

CP265 = test: as above; conditions: P. falciparum in erythrocytes, SYBR Green DNA, 72 h; series mostly up to 28.7 µM
Procedure, shortened: as §1

CP266 = test: as above; conditions: P. falciparum in erythrocytes, SYBR Green DNA, 72 h; series mostly up to 28.7 µM
Procedure, shortened: as §1

CP268 = test: as above; conditions: P. falciparum in erythrocytes, SYBR Green DNA, 72 h; series mostly up to 28.7 µM
Procedure, shortened: as §1

CP269 = test: as above; conditions: P. falciparum in erythrocytes, SYBR Green DNA, 72 h; series mostly up to 28.7 µM
Procedure, shortened: as §1

CP286 = test: as above; conditions: P. falciparum in erythrocytes, SYBR Green DNA, 72 h; series mostly up to 28.7 µM
Procedure, shortened: as §1

CP291 = test: as above; conditions: P. falciparum in erythrocytes, SYBR Green DNA, 72 h; series mostly up to 28.7 µM
Procedure, shortened: as §1

CP297 = test: as above; conditions: P. falciparum in erythrocytes, SYBR Green DNA, 72 h; series mostly up to 28.7 µM
Procedure, shortened: as §1

CP305 = test: as above; conditions: P. falciparum in erythrocytes, SYBR Green DNA, 72 h; series mostly up to 28.7 µM
Procedure, shortened: as §1

CP315 = test: as above; conditions: P. falciparum in erythrocytes, SYBR Green DNA, 72 h; series mostly up to 28.7 µM
Procedure, shortened: as §1

CP325 = test: as above; conditions: P. falciparum in erythrocytes, SYBR Green DNA, 72 h; series mostly up to 28.7 µM
Procedure, shortened: as §1

CP329 = test: as above; conditions: P. falciparum in erythrocytes, SYBR Green DNA, 72 h; series mostly up to 28.7 µM
Procedure, shortened: as §1

CP335 = test: as above; conditions: P. falciparum in erythrocytes, SYBR Green DNA, 72 h; series mostly up to 28.7 µM
Procedure, shortened: as §1

DIV14 = test: as above; conditions: P. falciparum in erythrocytes, SYBR Green DNA, 72 h; series mostly up to 28.7 µM
Procedure, shortened: as §1

DIV17 = test: as above; conditions: P. falciparum in erythrocytes, SYBR Green DNA, 72 h; series mostly up to 28.7 µM
Procedure, shortened: as §1

DIV30 = test: as above; conditions: P. falciparum in erythrocytes, SYBR Green DNA, 72 h; series mostly up to 28.7 µM
Procedure, shortened: as §1

Dd2 = test: as above; conditions: P. falciparum in erythrocytes, SYBR Green DNA, 72 h; series mostly up to 28.7 µM
Procedure, shortened: as §1

ECU = test: as above; conditions: P. falciparum in erythrocytes, SYBR Green DNA, 72 h; series mostly up to 28.7 µM
Procedure, shortened: as §1

FAB9 = test: as above; conditions: P. falciparum in erythrocytes, SYBR Green DNA, 72 h; series mostly up to 28.7 µM
Procedure, shortened: as §1

GB4 = test: as above; conditions: P. falciparum in erythrocytes, SYBR Green DNA, 72 h; series mostly up to 28.7 µM
Procedure, shortened: as §1

HB3 = test: as above; conditions: P. falciparum in erythrocytes, SYBR Green DNA, 72 h; series mostly up to 28.7 µM
Procedure, shortened: as §1

ICS = test: as above; conditions: P. falciparum in erythrocytes, SYBR Green DNA, 72 h; series mostly up to 28.7 µM
Procedure, shortened: as §1

JCK = test: as above; conditions: P. falciparum in erythrocytes, SYBR Green DNA, 72 h; series mostly up to 28.7 µM
Procedure, shortened: as §1

N140 = test: as above; conditions: P. falciparum in erythrocytes, SYBR Green DNA, 72 h; series mostly up to 28.7 µM
Procedure, shortened: as §1

P93_24 = test: as above; conditions: P. falciparum in erythrocytes, SYBR Green DNA, 72 h; series mostly up to 28.7 µM
Procedure, shortened: as §1

P94_40 = test: as above; conditions: P. falciparum in erythrocytes, SYBR Green DNA, 72 h; series mostly up to 28.7 µM
Procedure, shortened: as §1

PAD = test: as above; conditions: P. falciparum in erythrocytes, SYBR Green DNA, 72 h; series mostly up to 28.7 µM
Procedure, shortened: as §1

PC15 = test: as above; conditions: P. falciparum in erythrocytes, SYBR Green DNA, 72 h; series mostly up to 28.7 µM
Procedure, shortened: as §1

PC26 = test: as above; conditions: P. falciparum in erythrocytes, SYBR Green DNA, 72 h; series mostly up to 28.7 µM
Procedure, shortened: as §1

PC49 = test: as above; conditions: P. falciparum in erythrocytes, SYBR Green DNA, 72 h; series mostly up to 28.7 µM
Procedure, shortened: as §1

SC27B = test: as above; conditions: P. falciparum in erythrocytes, SYBR Green DNA, 72 h; series mostly up to 28.7 µM
Procedure, shortened: as §1

TAB109 = test: as above; conditions: P. falciparum in erythrocytes, SYBR Green DNA, 72 h; series mostly up to 28.7 µM
Procedure, shortened: as §1

TAB113 = test: as above; conditions: P. falciparum in erythrocytes, SYBR Green DNA, 72 h; series mostly up to 28.7 µM
Procedure, shortened: as §1

TAB165 = test: as above; conditions: P. falciparum in erythrocytes, SYBR Green DNA, 72 h; series mostly up to 28.7 µM
Procedure, shortened: as §1

W2 = test: as above; conditions: P. falciparum in erythrocytes, SYBR Green DNA, 72 h; series mostly up to 28.7 µM
Procedure, shortened: as §1

CC(=O)OCC1=C(C(=O)O)N2C(=O)C(NC(=O)Cc3ccccc3)C2SC1 (stereo not given)
inactive: Potency [1] | Potency [2] | Potency [3] | Potency [4] | Potency [5] | activity, negative = inhibition ([6]; parasite line A) 1.08% | activity, negative = inhibition ([6]; parasite line B) 0.234% | Potency (3D7) | Potency (7G8) | Potency (AA1029) | Potency (AS120) | Potency (ATS189) | Potency (ATS95) | Potency (C2A) | Potency (CP185) | Potency (CP191) | Potency (CP192) | Potency (CP194) | Potency (CP201) | Potency (CP203) | Potency (CP211) | Potency (CP215) | Potency (CP217) | Potency (CP237) | Potency (CP238) | Potency (CP247) | Potency (CP250) | Potency (CP252) | Potency (CP256) | Potency (CP260) | Potency (CP262) | Potency (CP265) | Potency (CP266) | Potency (CP268) | Potency (CP269) | Potency (CP286) | Potency (CP291) | Potency (CP297) | Potency (CP305) | Potency (CP315) | Potency (CP325) | Potency (CP329) | Potency (CP335) | Potency (DIV14) | Potency (DIV17) | Potency (DIV30) | Potency (Dd2) | Potency (ECU) | Potency (FAB9) | Potency (GB4) | Potency (HB3) | Potency (ICS) | Potency (JCK) | Potency (N140) | Potency (P93_24) | Potency (P94_40) | Potency (PAD) | Potency (PC15) | Potency (PC26) | Potency (PC49) | Potency (SC27B) | Potency (TAB109) | Potency (TAB113) | Potency (TAB165) | Potency (W2)
